The values that follow are results of earlier work, collected in PubChem BioAssay AID977610.

About 3,600 (100%) of roughly 3,600 compounds were called active. The limit is not given here; nearly all actives have Ki up to about 18000 µM. So high a share suggests a set chosen from earlier hits. Some of the results follow. Where a SMILES comes first, the peptide text is derived from it. Residues, ends and D or L forms follow the SMILES beside them. Peptide text beside a SMILES is read from it. The star is where a group is joined. Bz = O=C(c1ccccc1)*

The data set is described as follows: PubChem AID 977610. The note with it: PDB protein-ligand complexes, literature Ki.

Consider `NCCCC[C@H](NC(=O)[C@H](CCCN=C(N)N)NC(=O)[C@H](CC(N)=O)NC(=O)[C@H](CCC(=O)O)NC(=O)[C@H](CS)NC(=O)CNC(=O)[C@H](CCCN=C(N)N)NC(=O)[C@H](CC(=O)O)NC(=O)[C@H](Cc1c[nH]c2ccccc12)NC(=O)[C@H](CS)NC(=O)[C@@H](N)CCC(N)=O)C(=O)N[C@@H](CS)C(=O)N[C@@H](CC(N)=O)C(N)=O` (H-QCWDRGCENRKCN-NH2), for which the Ki (commonly the equilibrium dissociation constant of an inhibitor or competing ligand from its target) (protein: urokinase-type plasminogen activator (uPA), PDB entry 4mnw) is 1.72 µM (active).

For the molecule `CC(C)C[C@H](N)C(=O)N[C@@H](CS)C(=O)N[C@@H](CO)C(=O)N[C@@H](CC(=O)O)C(=O)N[C@@H](CCCN=C(N)N)C(=O)NCC(=O)N[C@@H](CS)C(=O)N[C@@H](CCC(=O)O)C(=O)N[C@@H](CC(N)=O)C(=O)N[C@@H](CCCN=C(N)N)C(=O)N[C@@H](Cc1c[nH]c2ccccc12)C(=O)N[C@@H](CS)C(=O)N[C@@H](CCCCN)C(N)=O` (H-LCSDRGCENRWCK-NH2), the Ki (protein: urokinase-type plasminogen activator (uPA), PDB entry 4mnx) is 17.7 µM (active).

Take `C#C[C@@H]1N[C@@H](C)[C@@H](O)[C@H]1O`: the Ki (protein: Alpha-L-fucosidase Fuc2970, PDB entry 4pct) was 0.07 µM (active).

On to `NC(N)NCCCNC(=O)[C@@H]1CCCCN1C(=O)[C@@H](CC1CCCCC1)NCC(=O)O`, for which the inhibition constant Ki (protein: bovine trypsin, PDB entry 1k1o) was 0.675 µM (active).

Turning to `Nc1[nH]c(=S)nc2[nH]ncc12`, the Ki (protein: PDE10A2, PDB entry 4lkq) was 450 µM (active).

For the molecule `NC(N)NCCCC[C@H](N)[P+](O)(O)O`, the Ki (protein: M1 family aminopeptidase, PDB entry 4k5l) was 11 µM (active).

For the molecule `NC(N)NCCC[C@H](N)[P+](O)(O)O`, the Ki (protein: M1 family aminopeptidase, PDB entry 4k5m) was 193 µM (active).

In the case of `C[C@@H]1N[C@@H](C#Cc2ccccc2)[C@H](O)[C@@H]1O`, for the setting “protein: Alpha-L-fucosidase Fuc2970, PDB entry 4pcs”, the Ki was 0.014 µM (active).

For `C[C@H](NC(=O)[C@H](C)NC(=O)[C@H](Cc1cc(-c2ccccc2)no1)C[P+](O)(O)c1ccc(Br)cc1)C(N)=O`, the Ki (protein: Macrophage metalloelastase (F171D mutation), PDB entry 4gr8) was 0.0147 µM (active).

For `C[C@H](NC(=O)[C@H](C)NC(=O)[C@H](Cc1cc(-c2ccc(-c3cccc(Cl)c3)cc2)no1)C[P+](O)(O)c1ccc(Br)cc1)C(N)=O`, for the setting “protein: Macrophage metalloelastase (F171D mutation), PDB entry 4gr0”, the inhibition constant Ki was 0.00028 µM (active).

`N=Cc1nc(N2CCOCC2)nc(N(Cc2ccc(Cl)cc2)C2CCCCC2)n1`: the inhibition constant Ki (protein: CATHEPSIN L1, PDB entry 4axm) was 0.013 µM (active).

Take `C[C@H](NC(=O)[C@H](CO)N[C@H](O)CSCCNC(=O)CCNC(=O)[C@H](O)C(C)(C)CO[P+](O)(O)O[P+](O)(O)OCc1oc(-n2cnc3c(N)ncnc32)c(O)c1O[P+](O)(O)O)C(=O)N[C@@H](CO)C(=O)N[C@@H](CCC(=O)O)C(=O)O`: the Ki (protein: N-terminal acetyltransferase A complex subunit nat1, PDB entry 4kvm) is 8.9 µM (active).

Consider H-PLSFLV-OH, for which the inhibition constant Ki (protein: LSD1-CoREST complex, PDB entry 3zmv) is 55 µM (active).

As for H-PKSFLV-OH, for the setting “protein: LSD1-CoREST complex, PDB entry 3zmu”, the inhibitory constant (Ki) is 49.6 µM (active).

Regarding `CC(C)C[C@H](NC(=O)[C@@H](NC(=O)CNC(=O)c1ccccc1)C(C)C)C(=O)N[C@@H](CCCCN)C(=O)N[C@@H](CCC(=O)O)C(=O)N[C@@H](Cc1ccc(O)cc1)C(=O)NCC(=O)N[C@H](C(=O)O)C(C)C` (Bz-GVLKEYGV-OH), the Ki (protein: NAD-DEPENDENT PROTEIN DEACYLASE SIRTUIN-5, MITOCHONDRIAL zebrafish Sirtuin 5, PDB entry 4uub) was 17.2 µM (active).

As to H-PTSII-OH, the Ki (protein: CFTR Associated Ligand (CAL) PDZ domain, PDB entry 4joh) was 450 µM (active).

On to `CC[C@H](C)[C@H](NC(=O)[C@@H](NC(=O)[C@H](CO)NC(=O)[C@@H](N)CC(=O)O)[C@@H](C)CC)C(=O)O` (H-DSII-OH), for which the inhibition constant Ki (protein: CFTR Associated Ligand (CAL) PDZ domain, PDB entry 4k72) is 1000 µM (active).

On to `O=[N+]([O-])c1ccc(NNC(=S)Nc2ccc(F)cc2)c([N+](=O)[O-])c1`, for which the Ki (protein: GTPase HRas(T35S mutant), PDB entry 2lwi) was 773 µM (active).

As to `CCCCCCc1cccc(NC(=O)[C@H](N)CC[P+](O)(O)O)c1`, the Ki (protein: Lipid G protein-Coupled Receptor, PDB entry 3v2w) was 0.077 µM (active).

For the molecule `NC(N)c1ccc(CNC(=O)[C@@H]2CCN2C(=O)[C@H](NCC(=O)O)C2CCCCC2)cc1`, the Ki (protein: THROMBIN, PDB entry 4bah) was 0.00201 µM (active).

`CN(C)C(=O)CN[C@@H](C(=O)N1CC[C@H]1C(=O)NCc1ccc(C(N)N)cc1)C1CCCCC1`: the Ki (protein: THROMBIN, PDB entry 4bam) was 0.00114 µM (active).

Consider `NC(=O)CN[C@@H](C(=O)N1CC[C@H]1C(=O)NCc1ccc(C(N)N)cc1)C1CCCCC1`, for which, for the setting “protein: THROMBIN, PDB entry 4bao”, the Ki was 0.00429 µM (active).

For the molecule `C[C@@H](O)[C@H](N)C(=O)NS(=O)(=O)c1cccc(-c2ccc3[nH]ncc3c2)c1`, the Ki (protein: Threonine--tRNA ligase, cytoplasmic, PDB entry 4hwt) was 50 µM (active).

Take `Cc1cc(-c2nn(C(C)C)c3ncnc(N)c23)cc2ccc(OCc3ccccc3)nc12`: the Ki (protein: Mitogen-activated protein kinase 1 (Q103A, C164L mutant), Rat Erk2, PDB entry 4n4s) is 0.133 µM (active).

With `CC(=O)NCCCC[C@H](NC(=O)[C@H](CCCN=C(N)N)NC(=O)[C@H](Cc1cnc[nH]1)NC(=O)[C@@H](N)CCCN=C(N)N)C(=O)N[C@H](C(=O)O)C(C)C` (H-RHRK(Ac)V-OH), the Ki (protein: Bromodomain-PHD Finger Module of Human Transcriptional Co-Activator CBP, PDB entry 4n3w) is 315 µM (active).

As for `OC[C@@H]1[C@@H](O[C@@H]2O[C@H](CO)[C@@H](O)[C@H](O)[C@@H]2O)[C@H](O)[C@H](O)c2nccn21`, the Ki (protein: GH26 beta-mannanase CjMan26C from Cellvibrio japonicus, PDB entry 4cd5) was 0.194 µM (active) and the Ki (protein: GH113 beta-mannanase AaManA from Alicyclobacillus acidocaldarius, PDB entry 4cd8) is 1300 µM (active).
